From PubChem
This is a sample that favours compounds with a hit; in the whole collection about 2.1% have one here.
Myeloid diff 2: promotes myeloid progenitor differentiation; calls only at 10 µM; actives 1% (n = 360,000); ER-HoxA9 myeloid progenitors, lysozyme-GFP differentiation, flow cytometry;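 active = normalized GFP-positive differentiation at or above the plate's own cutoff, the solvent-only control mean plus 3 SD; inconclusive = no clear call, values can overlap the other calls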;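 also: cells exposed to compound for four days before flow analysis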
TPT1 inh: inhibitors of Candida albicans tRNA 2'-phosphotransferase TPT1 | recombinant caTPT1, FP RNA substrate dephosphorylation | inhibition, % at 5 µM | actives 0.81% (n = 300,000) | AID 1962;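 active = inhibition above the mean of all tested compounds plus 3 SD, set per screening campaign, cut at about 24% in these data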;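 also: plate controls were DMSO alone for no effect and ferristatin control at 100 nM for full effect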
Rpn11 inh: blocks the human proteasome subunit Rpn11; O00487; inhibition, % at 20 µM; actives 0.59% (n = 360,000); AID 588493; human 26S proteasome, Ub4-pepOG fluorescence polarization; 20S core pre-blocked with epoxomicin;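 active = inhibition at 20 µM, scaled to each plate's controls, above about 33%, limit read from the data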
Target sequence (O00487 whole entry, looked up): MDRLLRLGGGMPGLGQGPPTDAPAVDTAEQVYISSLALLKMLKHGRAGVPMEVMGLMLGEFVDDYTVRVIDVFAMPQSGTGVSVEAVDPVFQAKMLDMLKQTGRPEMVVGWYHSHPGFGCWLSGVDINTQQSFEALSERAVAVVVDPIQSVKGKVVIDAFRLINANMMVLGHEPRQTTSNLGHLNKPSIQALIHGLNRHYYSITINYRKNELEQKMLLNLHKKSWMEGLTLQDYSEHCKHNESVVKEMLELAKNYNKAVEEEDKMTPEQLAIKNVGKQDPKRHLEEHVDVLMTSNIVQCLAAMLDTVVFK
HNF4A DNA FP: change in binding of human HNF4 alpha to DNA | actives 0.3% (n = 360,000) | activity change, % at 10 µM | HNF4a-FITC DNA binding, fluorescence polarization, 1 h | AID 1224865; in the data active = activity change above about 30%, passing the limit was not always enough
Myeloid diff CP1: myeloid differentiation induction | shares compounds with Myeloid diff 2 | ER-HoxA9 myeloid progenitors, GFP/Mac1 double-positive flow | calls only | actives 2% (n = 2,300);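 active = share of green or green-and-red cells above 9 and 9% in run 1 or 4 and 3% in run 2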
GFP autofluor: flagged as fluorescent in myeloid differentiation counter-screen. shares compounds with Myeloid diff 2. ER-HoxA9 myeloid progenitors, no estrogen, GFP autofluorescence flow cytometry; vehicle wells 0%, positive control 100%. fluorescence response, % (test concentration not listed). actives 7.4% (n = 2,300);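 active = over 5% cells positive for green fluorescent reporter, or over 2% positive for both it and APC stain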;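 also: range taken on the double positive population between DMSO and positive control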
An asterisk follows results filed as active; i = inactive; ? = inconclusive; . = not tested or not shown; + = active, no number.

SMILES	Myeloid diff 2	TPT1 inh	Rpn11 inh	HNF4A DNA FP	Myeloid diff CP1	GFP autofluor
Cc1ccc(CS(=O)(=O)c2ccc(C(=O)N3CCCCC3)cc2[N+](=O)[O-])cc1	i	1	4	-4	.	.
O=C1COc2ccc(C(=O)c3ccccc3C(=O)NCc3ccco3)cc2N1	i	-3	5	3	.	.
Cc1cc(NC(=O)NC2CCCN2S(=O)(=O)c2ccc(Cl)cc2)no1 (stereo not given)	i	-7	4	-1	.	.
CCOC(=O)c1ccccc1NC(=O)Cn1cnc2c(cnn2-c2ccccc2)c1=O	i	-6	0	0	i	0
COc1ccc(CCn2c(=S)[nH]c3cc(C(=O)NCc4ccco4)ccc3c2=O)cc1OC	i	-2	0	4	i	0
CCN(c1ccccc1)S(=O)(=O)c1cc(C(=O)Oc2ccc3c(C)cc(=O)oc3c2)ccc1C	i	-1	10	-1	.	.
COc1cc(NC(=O)COC(=O)/C=C/c2ccccc2Cl)cc(OC)c1	i	-1	6	0	i	0
COc1ccc(/C=C/c2cccc[n+]2C)c(O)c1	i	1	20	-1	+	1
CCC(c1nnc(SCC(=O)NC23CC4CC(CC(C4)C2)C3)o1)N(C)C (stereo not given)	+	-7	-1	1	i	0
O=C(NCc1ccc(F)cc1)c1cc(C2CCCN(C(=O)c3ccc4ccccc4c3)C2)on1 (stereo not given)	i	.	3	2	.	.
Cc1ccc(Cc2c[nH]c(=S)s2)cc1	+	1	-4	-1	i	0
CCOc1cc(/C=C2\N=C(C)OC2=O)cc(Br)c1OCC(=O)OC	+	4	-7	-3	i	0
C=CCn1c(SCC(=O)OC)nc2sc3c(c2c1=O)CCN(C)C3	.	-2	.	.	.	.
CCCCCCOC(=O)C(C#N)c1nc2ccccc2nc1N1CCN(CC)CC1 (stereo not given)	+	-3	1	1	i	0
N#Cc1c(-c2c(Cl)cccc2Cl)noc1/C=C/Nc1ccc(C(=O)O)cc1	i	3	17	2	.	.
O=C(Nc1ccc2c(c1)OCO2)c1ccc(Br)c(S(=O)(=O)N2CCCC2)c1	+	0	2	-6	i	0
CN(Cc1ccccc1)C(=O)c1ccc(NC(=O)Cc2cccc(NC(=O)C3CCN(C(=O)C4CC4)CC3)c2)cc1	i	.	3	1	.	.
c1ccc(-n2nnnc2NC2CCCCC2)cc1	i	-5	-1	-3	.	.
COc1ccc(NCc2nnc(SCC(=O)Nc3ccc(OC)cc3OC)o2)cc1	i	0	3	5	.	.
CCSc1nc2sc3c(c2c(=O)n1-c1ccccc1)CCN(C(C)C)C3	+	.	18	17	i	5
O=C1Nc2ccccc2C1Cc1ccccc1 (stereo not given)	i	0	-2	-3	.	.
Cn1c(C(=O)NCCN2CCN(Cc3ccccc3)CC2)cc2c(=O)n(C)c3ccccc3c21	?	-1	-7	5	.	.
CCCCCCn1c(=O)n2n(c1=O)[C@@H]1CN(S(=O)(=O)c3ccc(C)cc3)C[C@]1(O)[C@@H](OC(=O)NC1CCCC1)C2	i	.	4	0	.	.
CC(C)NCc1nnc(-c2ccccc2Cl)o1	i	2	-3	3	.	.
CC(=O)c1c(N2CCOCC2)nc(=S)n(-c2ccccc2)c1C	i	-1	-2	1	.	.
SMILES	Myeloid diff 2	TPT1 inh	Rpn11 inh	HNF4A DNA FP	Myeloid diff CP1	GFP autofluor
CC(C)C1C(=O)N(Cc2cn(CCC3OCCCO3)nn2)CCS(=O)(=O)N1Cc1ccc(-c2cccc(CO)c2)cc1 (stereo not given)	i	.	-3	-10	i	1
O=C1c2c(-c3ccc(Br)cc3)noc2CCN1Cc1cn(Cc2cccnc2)nn1	i	.	.	1	.	.
CCn1c(=O)c(C(=O)NCc2cccnc2)c(O)c2ccccc21	i	2	-8	-1	i	0
Cn1c(N)nc2nc[nH]c2c1=S	i	.	-1	3	i	0
Cc1cccc2cc3c(N)c(C(=O)Nc4ccc(N5CCOCC5)cc4)sc3nc12	i	19	23	11	.	.
CCOC(=O)C1CCCc2c1[nH]c1c(C(=O)O)cccc21 (stereo not given)	i	0	0	4	.	.
CCCCNc1nc2sc3c(c2c(=O)n1-c1cccc(Cl)c1)CCN(C)C3	?	16	.	25	.	.
N#CCc1nc2n(n1)Cc1ccccc1-2	i	-6	-6	-2	i	0
C=CCn1nnc2sc3c(c2c1=O)CCC(C)C3 (stereo not given)	i	2	0	3	.	.
COC(=O)c1ccc(C(=O)OC)c(NC(=O)C2CC(=O)N(C3CCCC3)C2)c1 (stereo not given)	i	.	-7	2	.	.
CCOC(=O)c1[nH]c(C)c(C(=O)OCC)c1C	i	-3	-3	1	.	.
Cn1c(=O)c2c(O)c(C=Nc3ccc(F)cc3)c(=O)n(C)c2n(C)c1=O	.	2	.	.	.	.
CCOC(=O)N1CCc2c(sc3nc4n(c(=O)c23)N=C(c2ccc(OC)cc2)CS4)C1	i	-2	4	1	.	.
CCOc1ccc(CCNC(=O)c2cc(=O)[nH]c3ccc(S(=O)(=O)N(CC)CC)cc23)cc1OCC	?	-2	1	4	.	.
Cn1c(=O)c2ncn(C)c2n(C)c1=O	i	.	6	0	.	.
O=C(COc1ccccc1)N1CCN(S(=O)(=O)c2cccc([N+](=O)[O-])c2)CC1	i	1	-3	-3	.	.
Cc1ccc(C)c(/C(O)=C2\C(=O)C(=O)N(CCCn3ccnc3)C2c2ccncc2)c1 (stereo not given)	+	-2	1	1	i	0
COCCn1c(-c2ccc(F)cc2)nc2cccnc21	i	-3	-12	3	.	.
NC(=O)c1ccc(-n2nnnc2Oc2ccccc2)cc1	i	0	-9	2	.	.
O=[N+]([O-])c1cccc(-c2nc(-c3ccncc3)no2)c1	+	-7	2	1	i	2
CC(C)=CCC/C(C)=C/CNC(=O)C[C@H]1C[C@H](C(=O)N2CCCCC2)[C@@]2(CCc3ccccc3)c3[nH]c4ccc(Cl)cc4c3CCN2C1=O	i	.	-5	-1	.	.
CC(OC(=O)c1ccc(NC(=O)CC#N)cc1)C(=O)Nc1ccc(Oc2ccccc2)cc1 (stereo not given)	i	11	15	2	.	.
CCOc1ccc(C(CC(=O)O)NC(=O)C(c2ccccc2)c2ccccc2)cc1OC (stereo not given)	i	.	-4	1	.	.
